Data reported in PubChem BioAssay (NCATS).
Results filed as inconclusive are left out. Entries that show only a call come without a potency. Activity calls are given as the source filed them. The call rests on the fitted dose curve; in most records, active means well fitted inhibition curve with a large enough effect; inconclusive means small, poorly fitted or top-dose-only effect; inactive means no such curve, though single readings can be large or run the other way. Where a SMILES comes first, the peptide text is derived from it. The star is where a group is joined. PhAc = O=C(Cc1ccccc1)*

Target: Cytochrome P450 3A7 (Homo sapiens) (UniProt P24462)
Test: Cytochrome P450 family 3 subfamily A member 7 (CYP3A7) small molecule antagonists: luciferase biochemical qHTS assay (AID 1963596); further: nearly all actives have a fitted effect of over 40% in size
Conditions: P450-Glo CYP3A7 enzyme luminescence, 1 h; series mostly up to 57.4 µM
Outline: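 Enzyme-substrate mix + cpd (DMSO), 10 min RT; + NADPH regen system, 1 h RT; + luciferin detection reagent, 20 min RT; luminescence read. Proluciferin substrate, P450-Glo format, 1536-well qHTS.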

Cytochrome P450 3A7 (Homo sapiens), sequence (P24462 whole entry, looked up): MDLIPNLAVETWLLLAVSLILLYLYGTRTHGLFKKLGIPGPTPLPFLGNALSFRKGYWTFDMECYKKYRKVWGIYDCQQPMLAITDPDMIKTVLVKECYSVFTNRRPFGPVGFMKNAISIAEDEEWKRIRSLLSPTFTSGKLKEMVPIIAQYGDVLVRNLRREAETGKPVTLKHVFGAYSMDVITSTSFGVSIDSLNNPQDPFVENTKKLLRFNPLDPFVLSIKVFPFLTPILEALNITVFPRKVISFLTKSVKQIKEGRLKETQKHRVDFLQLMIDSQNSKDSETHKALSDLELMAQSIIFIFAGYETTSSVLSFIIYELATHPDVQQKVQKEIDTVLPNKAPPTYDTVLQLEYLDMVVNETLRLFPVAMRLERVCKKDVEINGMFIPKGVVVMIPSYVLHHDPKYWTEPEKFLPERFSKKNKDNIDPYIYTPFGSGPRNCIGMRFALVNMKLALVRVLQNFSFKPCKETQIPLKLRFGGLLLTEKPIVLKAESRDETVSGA

Structure (SMILES)	Potency
O=C(O)Cc1cn(-c2ccccc2)nc1-c1ccc(Cl)cc1	inactive
Cc1cc(N)c2cc(NC(=O)Nc3ccc4nc(C)cc(N)c4c3)ccc2n1	inactive
CCc1ccc(C2=CC(c3c(F)cccc3Cl)n3c(nc4ccccc43)N2)cc1 (stereo not given)	inactive
CC(NC(=O)C(=O)Nc1c2c(nn1-c1ccccc1)CSC2)c1ccccc1 (stereo not given)	inactive
O=C(NC1CCC1)c1ccc(C#Cc2cccc(F)c2)nc1	inactive
CCn1c(N)c(C(=O)NC)c(=O)c2ccc(C#C[C@@](C)(O)COC)nc21	inactive
O=C1C(c2[nH]c3ccc(S(=O)(=O)O)cc3c2O)=Nc2ccc(S(=O)(=O)O)cc21	inactive
O=C(O)c1ccccc1NC(=O)N1CCC(c2ccccc2C(F)(F)F)CC1	inactive
C[C@@H]1CN(Cc2ccccc2)C[C@H]1c1nc2c(cnn2C2CCOCC2)c(=O)[nH]1	inactive
CCOc1cc(C(=O)Nc2ccc(-c3nc4ncccc4o3)cc2C)cc(OCC)c1OCC	inactive
NC(=O)c1cccc2cn(-c3ccc(C4CCCNC4)cc3)nc12 (stereo not given)	inactive
Oc1c(I)cc(Cl)c2cccnc12	inactive
Cc1cc(C)cc(NC(=O)Cn2c(=O)n(-c3ccc(C)c(C)c3)c(=O)c3oc4ccccc4c32)c1	inactive
CN(C)C(=O)NC1CCC(CCN2CCN(c3cccc(Cl)c3Cl)CC2)CC1 (stereo not given)	inactive
Fc1ccc(-c2c3cccc(C(F)(F)F)c3nn2Cc2ccc(F)cc2Cl)cc1	inactive
COC(=O)CCC(=O)CN	inactive
COc1cc(C(=O)NC(=S)Nc2cccc(NC(=O)c3ccccc3)c2)cc(OC)c1OC	inactive
CCCc1ccc(C(=O)O)cc1	inactive
COc1ccc(C(=O)NC(c2ccc(Cl)cc2)c2cc(Cl)c3cccnc3c2O)cc1 (stereo not given)	inactive
CNc1ccc([N+](=O)[O-])cc1-n1cnc(-c2ccc(C(F)(F)F)cc2)c1	inactive

Structure (SMILES)	Potency
COC(=O)c1ccccc1O	inactive
Nc1nc(=O)n([C@@H]2CS[C@H](CO)O2)cc1F	inactive
Cc1cc(OCc2nc(-c3ccccc3Cl)cs2)ccc1OCC(=O)O	inactive
CCOc1ccc(C(NC(=O)c2cc(OC)c(OC)c(OC)c2)c2cc(Cl)c3cccnc3c2O)cc1 (stereo not given)	inactive
COC(C)=O	inactive
O=C(CO)[C@@H](O)[C@H](O)[C@@H](O)C(=O)O	inactive
COc1ccc(C(=O)Nc2ccc3oc(-c4ccc(OC)cc4)nc3c2)cc1	inactive
CCOC(=O)CNC(=O)[C@@H]1CCCN1C(=O)Cc1ccccc1 (PhAc-Pro-Gly-OEt)	inactive
CCCC(=O)O	inactive
CC(=O)NC[C@H]1CN(c2ccc(N3CCSCC3)c(F)c2)C(=O)O1	inactive
OC1CCC(Nc2ncc3nc(Nc4c(F)cc(F)cc4F)n([C@H]4CCOC4)c3n2)CC1 (stereo not given in full)	inactive
CCCCCCCCNC(C)C(O)c1ccc(SC(C)C)cc1 (stereo not given)	inactive
O=C(OCc1ccccc1)c1cccnc1	inactive
CC1(C)CC1C(=O)NC(=CCCCCSCC(N)C(=O)O)C(=O)O (stereo not given)	inactive
CC(C)(C)CCN1C[C@@H]2C(CNC(=O)c3cc(Cl)cc(Cl)c3)[C@@H]2C1 (stereo not given in full)	inactive
COc1cc(C(=O)NC(c2ccc(Cl)cc2)c2cc(Cl)c3cccnc3c2O)cc(OC)c1OC (stereo not given)	inactive
CC(C)C[C@H](NC(=O)CNC(=O)[C@H](Cc1ccc(O)cc1)NC(=O)[C@H](CO)NC(=O)[C@H](Cc1c[nH]c2ccccc12)NC(=O)[C@H](Cc1cnc[nH]1)NC(=O)[C@@H]1CCC(=O)N1)C(=O)N[C@@H](CCCN=C(N)N)C(=O)N1CCC[C@H]1C(=O)NCC(N)=O (stereo in doubt)	inactive
CC(C)[C@H]1CC[C@H](C)C[C@H]1O	inactive
O=C(Nc1ccccc1C(=O)Nc1ccc(CCO)cc1)c1ccc([N+](=O)[O-])cc1	inactive
CN[C@H](CC(C)C)C(=O)N[C@H]1C(=O)N[C@@H](CC(N)=O)C(=O)N[C@H]2C(=O)N[C@H]3C(=O)N[C@H](C(=O)N[C@H](C(=O)O)c4cc(O)cc(O)c4-c4cc3ccc4O)[C@H](O)c3ccc(c(Cl)c3)Oc3cc2cc(c3O[C@@H]2OC(CO)[C@@H](O)[C@H](O)[C@@H]2O[C@H]2C[C@](C)(N)[C@H](O)[C@H](C)O2)Oc2ccc(cc2Cl)[C@H]1O (stereo not given in full)	inactive
